# Experimental data reported in PubChem BioAssay.
# “And” between values parts separate entries of the source, which are not always exact repeats. Equal entries are not always repeated. The source made the active and inactive calls. No stated cut-off is given here; in the data, active means inhibition above about 80%; inactive means the rest.
# Assay: growth inhibition, single agent or in combination, cell-based, chromothripsis tumors, cisplatin or BGB combos (AID 1671449);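 further: cells exposed for 96 hours; 0% = vehicle DMSO and 100% = killing by high DMSO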
# Conditions: LFS_MB_P medulloblastoma cells, at 0.5 µM, stronger effect = higher value
row,SMILES,inhibition
1,COc1cc([C@@H]2c3cc4c(cc3[C@@H](O[C@@H]3O[C@@H]5CO[C@@H](c6cccs6)O[C@H]5[C@H](O)[C@H]3O)[C@H]3COC(=O)[C@H]23)OCO4)cc(OC)c1O,-18.8% (inactive) and -25.9% (inactive)
2,COc1cc(NS(C)(=O)=O)ccc1Nc1c2ccccc2nc2ccccc12,66.6% (inactive) and -15.7% (inactive)
3,N=c1ccn2c(n1)O[C@H]1[C@H](O)[C@@H](CO)O[C@H]12,-28.5% (inactive)

# Same assay, conditions: LFS_MB_P medulloblastoma cells, measured here: combination with BGB IC20, at 0.005 µM
row,SMILES,inhibition
1,COc1cc([C@@H]2c3cc4c(cc3[C@@H](O[C@@H]3O[C@@H]5CO[C@@H](c6cccs6)O[C@H]5[C@H](O)[C@H]3O)[C@H]3COC(=O)[C@H]23)OCO4)cc(OC)c1O,-25.8% and -10.9%
2,COc1cc(NS(C)(=O)=O)ccc1Nc1c2ccccc2nc2ccccc12,-8.73% and -9.94%
3,N=c1ccn2c(n1)O[C@H]1[C@H](O)[C@@H](CO)O[C@H]12,-22.6%

# Same assay, conditions: LFS_MB_P medulloblastoma cells, measured here: combination with BGB IC40, at 0.005 µM
row,SMILES,inhibition
1,COc1cc([C@@H]2c3cc4c(cc3[C@@H](O[C@@H]3O[C@@H]5CO[C@@H](c6cccs6)O[C@H]5[C@H](O)[C@H]3O)[C@H]3COC(=O)[C@H]23)OCO4)cc(OC)c1O,-33.2% and -18.4%
2,COc1cc(NS(C)(=O)=O)ccc1Nc1c2ccccc2nc2ccccc12,-5.2% and -25.6%
3,N=c1ccn2c(n1)O[C@H]1[C@H](O)[C@@H](CO)O[C@H]12,-23.7%

# Same assay, conditions: LFS_MB_P medulloblastoma cells, measured here: combination with BGB IC40, at 0.05 µM
row,SMILES,inhibition
1,COc1cc([C@@H]2c3cc4c(cc3[C@@H](O[C@@H]3O[C@@H]5CO[C@@H](c6cccs6)O[C@H]5[C@H](O)[C@H]3O)[C@H]3COC(=O)[C@H]23)OCO4)cc(OC)c1O,-33.7% and -25%
2,COc1cc(NS(C)(=O)=O)ccc1Nc1c2ccccc2nc2ccccc12,-1.49% and -18.2%
3,N=c1ccn2c(n1)O[C@H]1[C@H](O)[C@@H](CO)O[C@H]12,-32.2%

# Same assay, conditions: LFS_MB_P medulloblastoma cells, measured here: combination with cisplatin, at 0.5 µM, stronger effect = higher value
row,SMILES,inhibition
1,COc1cc([C@@H]2c3cc4c(cc3[C@@H](O[C@@H]3O[C@@H]5CO[C@@H](c6cccs6)O[C@H]5[C@H](O)[C@H]3O)[C@H]3COC(=O)[C@H]23)OCO4)cc(OC)c1O,-32.6% and -15.4%
2,COc1cc(NS(C)(=O)=O)ccc1Nc1c2ccccc2nc2ccccc12,79.4% and -1.04%
3,N=c1ccn2c(n1)O[C@H]1[C@H](O)[C@@H](CO)O[C@H]12,-58.3%
